# About 450 (0.69%) of roughly 65,000 compounds were called active. Shown is part of a subset that was picked to be rich in actives. Values without a mark were called inactive.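 How the source made its calls: active means HER2 level under 5% of the carrier-only control; inconclusive means no clear call, values can overlap the other calls; inactive means the rest.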
# Target: Receptor tyrosine-protein kinase erbB-2 (Homo sapiens) (UniProt P04626)
# Assay: reducers of endogenous HER2 protein levels – SKBR-3 cells, AlphaScreen, 66K library, primary screen (AID 645);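 further: 100% = DMSO carrier and 0% = 500 nM PU-H71 HSP90 inhibitor; lower value means stronger loss of Her2 protein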
# Details: SKBR-3 HER2 protein level, 18-24 h, at 10 µM, hits give low values
# Chain of Receptor tyrosine-protein kinase erbB-2 (Homo sapiens) (P04626 whole entry, looked up): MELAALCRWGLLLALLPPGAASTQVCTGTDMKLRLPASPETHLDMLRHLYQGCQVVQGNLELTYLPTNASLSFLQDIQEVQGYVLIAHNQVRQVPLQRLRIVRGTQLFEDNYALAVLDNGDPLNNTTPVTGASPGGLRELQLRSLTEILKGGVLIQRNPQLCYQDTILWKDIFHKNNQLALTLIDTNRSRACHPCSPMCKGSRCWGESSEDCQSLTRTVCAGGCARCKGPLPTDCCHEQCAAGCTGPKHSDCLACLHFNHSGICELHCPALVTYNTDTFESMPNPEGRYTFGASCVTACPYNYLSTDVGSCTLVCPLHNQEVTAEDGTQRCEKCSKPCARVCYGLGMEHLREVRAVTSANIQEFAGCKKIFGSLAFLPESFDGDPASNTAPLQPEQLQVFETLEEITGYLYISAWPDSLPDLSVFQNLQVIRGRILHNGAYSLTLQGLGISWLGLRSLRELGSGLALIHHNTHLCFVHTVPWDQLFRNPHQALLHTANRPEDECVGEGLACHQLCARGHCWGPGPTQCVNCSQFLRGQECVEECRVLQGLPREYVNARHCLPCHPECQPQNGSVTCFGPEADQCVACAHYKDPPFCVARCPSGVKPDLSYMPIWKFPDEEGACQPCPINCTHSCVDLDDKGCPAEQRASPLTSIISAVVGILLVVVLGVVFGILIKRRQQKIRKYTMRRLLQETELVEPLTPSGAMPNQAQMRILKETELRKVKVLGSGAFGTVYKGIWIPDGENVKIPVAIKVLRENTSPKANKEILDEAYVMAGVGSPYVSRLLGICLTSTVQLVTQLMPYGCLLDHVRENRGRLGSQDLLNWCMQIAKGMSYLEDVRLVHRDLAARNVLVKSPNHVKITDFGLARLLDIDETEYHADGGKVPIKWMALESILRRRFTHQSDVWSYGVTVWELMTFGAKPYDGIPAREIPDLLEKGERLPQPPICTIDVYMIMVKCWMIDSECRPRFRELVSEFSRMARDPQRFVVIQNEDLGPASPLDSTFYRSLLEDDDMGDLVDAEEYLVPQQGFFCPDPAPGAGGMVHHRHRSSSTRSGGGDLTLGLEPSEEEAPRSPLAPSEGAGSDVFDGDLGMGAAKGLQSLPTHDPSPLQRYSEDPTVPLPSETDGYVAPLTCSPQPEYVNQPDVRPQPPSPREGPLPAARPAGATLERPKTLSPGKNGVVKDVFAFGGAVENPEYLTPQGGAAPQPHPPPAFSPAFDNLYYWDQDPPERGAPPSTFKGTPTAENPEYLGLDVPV
row,Compound,HER2 level % of control
1,N#Cc1ccc(CSc2nnc(-c3ccccn3)n2-c2ccc(Cl)cc2)cc1,41.4%
2,c1ccc2cc(OCCN3CCCC3)ccc2c1,-25.1% (active)
3,CC(=O)Nc1nc(C)c(Cc2ccccc2)c(=O)[nH]1,142%
4,CC(C)CCNc1nc(N2CCCC2)c2c(c1C#N)CCN(C)C2,-0.705% (active)
5,Cc1nc2nc3c(cn2n1)C(=O)CC(c1ccccc1)C3 (centres undefined),122%
6,CC(=O)Nc1ccc(S(=O)(=O)N2CCCC2C(=O)O)cc1 (centres undefined),162%
7,CCCc1[nH]nc2c1C(c1ccc(Br)s1)C(C#N)=C(N)O2 (centres undefined),124%
8,O=C(NC(=O)c1ccc(Cl)c(Cl)c1)OC1CCS(=O)(=O)C1 (centres undefined),106%
9,CCOC(=O)c1c(NC(=O)CCC(=O)NCc2ccco2)sc2c1CCCC2,104%
10,CCCC(C)n1[nH]c(=O)c2c(C)cc(C)nc21 (centres undefined),90.1%
11,Cc1sc2c(c1C)c(=O)n(-c1ccccc1)c1nncn21,86.7%
12,CCN(CC)CCNC(=O)Cn1cnc2sc(C)c(S(=O)(=O)N3CCOCC3)c2c1=O,103%
13,CC1CCc2c(sc3c2C2=NS(=O)(=O)CCN2C=N3)C1 (centres undefined),111%
14,Cc1ccc(N2CCN(S(=O)(=O)N(C)C)CC2)cc1Cl,105%
15,O=C1c2ccccc2C(=O)N1CCc1nn[nH]n1,90.3%
16,CC(C)C[C@H](NC(=O)[C@@H]1O[C@H]1C(=O)O)C(=O)NCCCCN=C(N)N,100%
17,CCOc1ccc(OCc2ccc(C(=O)Nc3cccc(C)n3)o2)cc1,68.1%
18,Cc1ccc2c(CSc3nncs3)cc(=O)oc2c1,149%
19,Brc1ccc(OCCn2ccnc2)cc1,109%
20,Cc1cc(C)c(C(=O)CN2C(=O)CCC2=O)cc1C,93.5%
21,Nc1cc(=O)nc(SCc2ccccc2)n1Cc1ccco1,77%
22,CCCc1[nH]nc2c1C(c1ccc(OC)c(Cn3nc(C)c(Br)c3C)c1)C(C#N)=C(N)O2 (centres undefined),-20.4% (active)
23,CCC(c1nnnn1Cc1ccco1)N(Cc1cc2cc(OC)ccc2[nH]c1=O)C1CCCCC1 (centres undefined),1.98% (active)
24,N#CC(C(N)=O)=C1CCC2(CC1)OCCCCO2,93.5%

# From PubChem BioAssay AID645 (SRMLSC, 2007)
